Measurements as given in PubChem BioAssay (NCI).
This is part of a sample that, as a whole, favours compounds with a hit. Of some 83,000 tested, about 20% had one in any assay.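 In brief: 96-well plates, 48 h treatment, single concentration, percent growth endpoint.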 A number with no mark means an inactive call. Calls of active or inactive are those of the source. The calls were made as follows: active = growth percent below 10; inactive = the rest.

What was measured:
Assay in all cases: NCI-60 one-dose screen, 48 h (100 = growth as untreated, 0 = no growth, -100 = all killed)
SK-MEL-2 melanoma = conditions: 10 µM unless noted
EKVX NSCLC = conditions: 10 µM unless noted
SN12C renal = conditions: 10 µM unless noted
UO-31 renal = conditions: 10 µM unless noted
TK-10 renal = conditions: 10 µM unless noted
ACHN renal = conditions: 10 µM unless noted
CAKI-1 renal = conditions: 10 µM unless noted
A498 renal = conditions: 10 µM
HL-60(TB) leukemia = conditions: 10 µM unless noted
CCRF-CEM leukemia = conditions: 10 µM unless noted
MOLT-4 leukemia = conditions: 10 µM unless noted
SR leukemia = conditions: 10 µM unless noted
OVCAR-8 ovarian = conditions: 10 µM unless noted
OVCAR-5 ovarian = conditions: 10 µM unless noted
OVCAR-4 ovarian = conditions: 10 µM unless noted
SK-OV-3 ovarian = conditions: 10 µM unless noted
IGROV1 ovarian = conditions: 10 µM unless noted
OVCAR-3 ovarian = conditions: 10 µM unless noted
HS 578T breast = conditions: 10 µM unless noted
RPMI-8226 leukemia = conditions: 10 µM unless noted

| Structure (SMILES) | growth (SK-MEL-2 melanoma) | growth (EKVX NSCLC) | growth (SN12C renal) | growth (UO-31 renal) | growth (TK-10 renal) | growth (ACHN renal) | growth (CAKI-1 renal) | growth (A498 renal) | growth (HL-60(TB) leukemia) | growth (CCRF-CEM leukemia) | growth (MOLT-4 leukemia) | growth (SR leukemia) | growth (OVCAR-8 ovarian) | growth (OVCAR-5 ovarian) | growth (OVCAR-4 ovarian) | growth (SK-OV-3 ovarian) | growth (IGROV1 ovarian) | growth (OVCAR-3 ovarian) | growth (HS 578T breast) | growth (RPMI-8226 leukemia) |
| --- | --- | --- | --- | --- | --- | --- | --- | --- | --- | --- | --- | --- | --- | --- | --- | --- | --- | --- | --- | --- |
| Clc1cccc(NCOOC2(OOCNc3cccc(Cl)c3)CCCCCC2)c1 | 92.4% | 89% | 95.4% | -47.3% (active) | 92.2% | 80.5% | 36% | 98.8% | 78.8% | 80.2% | 92.7% | 5.27% (active) | 93.9% | 96.6% | 97.4% | 105% | 7.21% (active) | 97.1% | 102% | – |
| CCCCCCCCCCCCCCCCCCOc1ccccc1COP(=O)(O)OOCC[N+](C)(C)C | 35.9% | 11.4% | -6.04% (active) | 38.5% | 3.59% (active) | 8.89% (active) | 1.63% (active) | 52.6% | -42% (active) | -12.8% (active) | -36.1% (active) | -8.81% (active) | -30.5% (active) | 40.5% | 34.6% | 36.2% | -74.1% (active) | -29.2% (active) | 15.6% | – |
| C/C(=C\c1ccn(-c2ccc(N)c(F)c2)n1)[C@@H]1C[C@@H]2O[C@]2(C)CCC[C@H](C)[C@H](O)[C@@H](C)C(=O)C(C)(C)[C@@H](O)CC(=O)O1 | 23.2% | 42.2% | 35.7% | 36.9% | 44.6% | 44.6% | 37.5% | 13% | 5.44% (active) | 12.1% | 6.16% (active) | 9.07% (active) | 24.7% | 19.4% | 52.2% | – | 34% | 2.8% (active) | 2.63% (active) | 8.95% (active) |
| CCOC(=O)c1c(C)n(Cc2ccccc2)c2cc(CN(C)C)c(O)cc12 | 92.1% | 64.1% | 57.8% | 43.8% | 68.8% | 81.5% | 61.6% | 43.2% | 62% | 41.2% | 52.7% | 17.8% | 80.7% | 69.3% | 68.1% | – | – | 79.4% | 61.1% | – |
| O=C1OCC2=C1C(c1ccccc1)c1cc3c(cc1N2)OCO3 (stereo unspecified) | 15.6% | 48% | 21.5% | 45.6% | 56.9% | 27.1% | 38.8% | -6.52% (active) | 2.29% (active) | 11.6% | 21.2% | 8.69% (active) | 5.45% (active) | 43.5% | 41.4% | – | 36.4% | -46% (active) | 43.2% | – |
| O[C@H](CN1CC1)[C@@H](O)CN1CC1 | 87% | 94.6% | 41.1% | 51.1% | 101% | 24% | -0.578% (active) | 95.1% | 30.7% | 33.3% | 32.8% | 16.9% | 55% | 103% | 93.1% | – | 93.9% | 101% | 97.1% | – |
| CC(C)(N)Cc1ccccc1 | 108% | 99.1% | 108% | 84.7% | 96.5% | 106% | 97.6% | 111% | 94.9% | 100% | 103% | – | 106% | 109% | 112% | 106% | 106% | 112% | 96.6% | 99.9% |
| CC12CCC3C(C=CC4=C(N)C(=O)CCC43C)C1CCC2=O (stereo unspecified) | 74.4% | 98% | 88.5% | 64.6% | 85.6% | 88.2% | 84.1% | 99.2% | 52.5% | 6.62% (active) | 57.2% | -18.1% (active) | 44% | 108% | 62% | 120% | 49.5% | 64.6% | 113% | – |
| COc1cccc2c1c(C(=O)C(=O)Nc1cc(C)no1)cn2Cc1ccc(F)cc1 | 75.1% | 78.9% | 62.2% | 57.5% | 82.6% | 88.6% | 86.7% | 91.1% | 1.01% (active) | 66.6% | 32.5% | – | 81.7% | 76.1% | 90.9% | 102% | 37% | 3.35% (active) | 53.3% | 20.7% |
| CC(CC1CCCCC1)NCc1ccccc1 (stereo unspecified) | 102% | 99.1% | 94% | 66.2% | 94.2% | 96.1% | 99.9% | 89.5% | 111% | 100% | 100% | 105% | 106% | 91.1% | 113% | – | 107% | 105% | 98.5% | 106% |
| CCn1nccc1NC(=O)C(=O)c1cn(Cc2ccc(F)cc2)c2cccc(OC)c12 | 48.2% | 81.6% | 86.9% | 47.5% | 120% | 85.3% | 98.6% | 94.1% | 56.8% | 76.6% | 66.4% | – | 92.2% | 96.8% | 94.8% | 100% | 3.65% (active) | 94% | 89% | 59.9% |
| CCN(CC)CCOC(=O)C(OC(C)C)(c1ccccc1)c1ccccc1 | 88.2% | 93.5% | 106% | 79.1% | 89% | 104% | 87.2% | 72.6% | 99.6% | 102% | 93.1% | – | 106% | 92.9% | 103% | 94.4% | 87.2% | 97.3% | 93.4% | 102% |
| COc1cc(C=Nc2cccc(Br)c2)ccc1N(CCCl)CCCl | 91.2% | 120% | 84.5% | 69.1% | 92.9% | 18.2% | 5.9% (active) | 120% | 71.2% | 63.5% | 64.2% | – | 81.6% | 85.6% | 93.6% | 71.3% | 96.3% | 80.8% | 150% | 86.2% |
| COC1=CC(=O)O[C@@H](/C=C/c2ccc3c(c2)OCO3)C1 | -20.1% (active) | 114% | 100% | 87.5% | 102% | 110% | 107% | 59.2% | 114% | 61.2% | 91% | – | 99.3% | 95.7% | 112% | 110% | 99.2% | 153% | – | 49.9% |
